Shown are actives, neighbours in structure and some others; about 19% of the full set was active somewhere.
IL-1B inflam inh – blocks inflammasome-driven IL-1 beta release. actives 4.7% (n = 360,000). activity change, % at 57.5 µM. AID 743279. THP-1 LPS/ATP IL-1B secretion, AlphaLISA, 16 h; hits give low values; in the data active = activity change below about -50%; inconclusive = mostly about -30% to -49%
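Secreted IL-1B measured by AlphaLISA bead assay after 16 h compound exposure of THP-1 cells; compounds (final up to 57.5 uM) added 1 h before LPS (250 ng/mL) and ATP (1.25 mM) stimulation; lower signal means less secretion.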
DT40 TDP1 CPT – DT40-hTDP1 cell growth loss with CPT; chicken DT40 Tdp1-/-;hTDP1 cells + 20 nM CPT, ATP luminescence, 48 h; Potency, µM (doses to about 46.2 µM), for inactives: at the highest dose activity change, negative = growth inhibition, usual class: inhibitors; actives 12% (n = 420,000); also: potency is read from the fitted curve at half-maximal effect; nearly all actives have a fitted effect of over 55% in size
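Chicken DT40 Tdp1-/- cells stably complemented with human TDP1 were seeded at 400 cells/well in medium containing 20 nM camptothecin, exposed to pin-transferred compounds, and grown at 37 °C for at least 48 hr. Viability was read as ATP luminescence.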
DT40 TDP1 no CPT – qHTS for Inhibitors of human tyrosyl-DNA phosphodiesterase 1 (TDP1): qHTS in cells in absence of CPT | DT40 Tdp1-/- hTDP1 cells, no CPT, ATP luminescence, 48 h | actives 15% (n = 420,000) | Potency, µM (titrated, usually from 46.2 µM), inactives show at the highest dose activity change, negative = growth inhibition, usual class: inhibitors | AID 686978, 2013; also: potency is read from the fitted curve at half-maximal effect; nearly all actives have a fitted effect of over 55% in size
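Chicken DT40 Tdp1-/- cells complemented with human TDP1, screened without camptothecin (DMSO vehicle only), 400 cells/well. Compounds pin-transferred, cells incubated at 37 °C for at least 48 hr. Growth read as ATP-dependent luminescence (CellTiter-Glo, 30 min at RT).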
HT1080-NT tox – kills 2HG-producing HT-1080-NT fibrosarcoma cells | Potency, µM (highest dose often 46.1 µM), for the others: top-dose activity, negative = less viability, usual class: cytotoxic | actives 1.6% (n = 360,000) | HT-1080-NT fibrosarcoma viability, CellTiter-Glo ATP luminescence, 48 h | AID 686970;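 also: NT is the 2HG producing partner of a matched IDH1 knockdown line; potency is read from the fitted curve at half-maximal effect; 0% = DMSO-treated cells and -100% = media-only wells without cells; nearly all actives have a fitted effect of over 55% in size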
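750 cells/well, RPMI + 5% FBS; 2 h settle, compound pin-transfer, 48 h at 37 degrees C. CellTiter-Glo 10 min RT, luminescence. Normalized to DMSO and media-only wells.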
HT1080 IDH1KD tx – kills HT-1080 cells with IDH1 knockdown; HT-1080 IDH1 knockdown viability, ATP luminescence, 48 h; actives 2% (n = 360,000); Potency, µM (titrated, usually from 46.1 µM), without a hit: at the top dose activity, negative = toxicity, hits mostly cytotoxic;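 also: potency is read from the fitted curve at half-maximal effect; 0% = DMSO wells and -100% = cell-free medium wells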
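Viability of IDH1-knockdown HT-1080 fibrosarcoma cells was assessed by CellTiter-Glo after 48 h at 37 °C with titrated compound; concentration-effect curves were classified by fit quality and response size.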
Active calls of the source: *; [ ] = another dose, or the depositor's remark. Unless noted, calls follow the shape of the dose curve; as a rule, active = well fitted curve in the direction sought with a large enough effect; inconclusive = small, poorly fitted or top-dose-only effect, or another doubt; inactive = no such curve, though single readings can be large; an effect the other way counts as inactive or inconclusive. Unless noted, % is scaled to controls: 0 for no effect and ±100 for the full control effect.

What do the screens show for `CCN1C(=O)[C@H]2[C@@H](c3ccc(-c4cccc(Cl)c4)c(OC)c3)N[C@@](Cc3ccccc3)(C(=O)OC)[C@H]2C1=O`?
IL-1B inflam inh: inconclusive; DT40 TDP1 CPT: inconclusive; DT40 TDP1 no CPT: 18µM*; HT1080-NT tox: 0%; HT1080 IDH1KD tx: -18%

What do the screens show for `CCN(C(=O)COC(=O)c1ccc(C)c(S(=O)(=O)N2CCCCC2)c1)C1CCS(=O)(=O)C1` (configuration not stated)?
IL-1B inflam inh: 16; DT40 TDP1 CPT: -11%; DT40 TDP1 no CPT: -9%; HT1080-NT tox: 9%; HT1080 IDH1KD tx: 9%

What do the screens show for `COCCNC(=O)c1cccc(OC2CCN(Cc3cccc(SC)c3)CC2)c1`?
IL-1B inflam inh: inconclusive; DT40 TDP1 CPT: inconclusive; DT40 TDP1 no CPT: 16µM*; HT1080-NT tox: -9%; HT1080 IDH1KD tx: 0%

How did CN(C)Cc1cc(C(C)(C)c2cc(CN(C)C)c(O)c(CN(C)C)c2)cc(CN(C)C)c1O do in these assays?
IL-1B inflam inh: -62*; DT40 TDP1 CPT: -10%; DT40 TDP1 no CPT: -15%; HT1080-NT tox: -8%; HT1080 IDH1KD tx: -13%

Results for COc1ccc(-n2c(SCC(=O)NC3CCCCC3)nc3c([nH]c4ccccc43)c2=O)cc1 ?
DT40 TDP1 CPT: inconclusive; DT40 TDP1 no CPT: 21µM*

What do the screens show for `COc1ccccc1NC(=O)c1cnn(-c2ccccc2)c1-n1cccc1`?
DT40 TDP1 CPT: 18µM*; DT40 TDP1 no CPT: 18µM*

What do the screens show for `COc1ccccc1/C=N/NC(=O)c1cc2c(ccc3ccccc32)o1`?
IL-1B inflam inh: -9; DT40 TDP1 CPT: 16µM*; DT40 TDP1 no CPT: inconclusive; HT1080-NT tox: -3%; HT1080 IDH1KD tx: 19%

How did Cc1ccc([C@@H]2CC=C(C(=O)O)[C@H](c3ccc(C(C)(C)C)cc3)N2S(=O)(=O)c2ccc(C)cc2)cc1 do in these assays?
IL-1B inflam inh: 2; DT40 TDP1 CPT: inconclusive; DT40 TDP1 no CPT: inconclusive; HT1080-NT tox: inconclusive; HT1080 IDH1KD tx: inconclusive

Results for C[C@@H]1CN([C@H](C)CO)C(=O)CCCn2nncc2CO[C@@H]1CN(C)S(=O)(=O)c1ccccc1C#N ?
IL-1B inflam inh: -10; DT40 TDP1 CPT: 5%; DT40 TDP1 no CPT: -4%; HT1080-NT tox: 16%; HT1080 IDH1KD tx: 1%

What do the screens show for `O=C(CSc1nnc(-c2cccs2)n1-c1ccccc1)c1ccc2c(c1)OCCO2`?
IL-1B inflam inh: -3; DT40 TDP1 CPT: -19%; DT40 TDP1 no CPT: -22%; HT1080-NT tox: 5%; HT1080 IDH1KD tx: 8%

Results for O=C(Cc1ccccc1Cl)NCc1cccnc1 ?
IL-1B inflam inh: 13; DT40 TDP1 CPT: 6%; DT40 TDP1 no CPT: 11%; HT1080-NT tox: 1%; HT1080 IDH1KD tx: 0%

How did COC(=O)c1ccccc1NC(=O)c1ccccc1OC do in these assays?
IL-1B inflam inh: 0; DT40 TDP1 CPT: -8%; DT40 TDP1 no CPT: -25%; HT1080-NT tox: -6%; HT1080 IDH1KD tx: -3%

How did CCOC(=O)C1Cn2c(nc3c(c2=O)C(C)(C)Cc2ccccc2-3)S1 (configuration not stated) do in these assays?
IL-1B inflam inh: -3; DT40 TDP1 CPT: -13%; DT40 TDP1 no CPT: 16µM*; HT1080-NT tox: -11%; HT1080 IDH1KD tx: -13%

What do the screens show for `COc1ccccc1N1CCN(S(=O)(=O)c2cnc[nH]2)CC1`?
IL-1B inflam inh: 11; DT40 TDP1 CPT: -1%; DT40 TDP1 no CPT: 9%; HT1080-NT tox: 3%; HT1080 IDH1KD tx: 5%

What do the screens show for `CCOc1ccc(NC(=O)N(C(C)C)C2CCN(C(C)=O)CC2)cc1`?
DT40 TDP1 CPT: 3%; DT40 TDP1 no CPT: -7%

Results for Cc1nn(C)c(C)c1S(=O)(=O)N1CCC(C(=O)NCCC2=CCCCC2)CC1 ?
IL-1B inflam inh: 36; DT40 TDP1 CPT: 18µM*; DT40 TDP1 no CPT: inconclusive; HT1080-NT tox: -7%; HT1080 IDH1KD tx: 1%

Results for CCOc1ccc(NC(=O)N(Cc2c[nH]c3ccccc23)C2CCCCCC2)cc1 ?
DT40 TDP1 CPT: 9.2µM*; DT40 TDP1 no CPT: inconclusive

Results for CC(=O)Nc1ccc(NC(=O)CN2C(=O)CCc3cc(S(=O)(=O)N4CCCCC4)ccc32)cc1 ?
DT40 TDP1 CPT: -4%; DT40 TDP1 no CPT: -18%

Results for Cc1cccc(OCc2nnc(SCC(=O)c3c(N)n(C4CC4)c(=O)[nH]c3=O)o2)c1 ?
IL-1B inflam inh: 25; DT40 TDP1 CPT: 2%; DT40 TDP1 no CPT: inconclusive; HT1080-NT tox: -6%; HT1080 IDH1KD tx: -5%

What do the screens show for `COC(=O)[C@]1(Cc2ccccc2)N[C@H](c2ccc(-c3cccc(Cl)c3)c(OC)c2)[C@@H]2C(=O)N(C)C(=O)[C@@H]21`?
IL-1B inflam inh: inconclusive; DT40 TDP1 CPT: 13µM*; DT40 TDP1 no CPT: 10µM*; HT1080-NT tox: -11%; HT1080 IDH1KD tx: -22%

Results for CC(=O)c1cccc(NC(=O)[C@H](Cc2ccccc2)N2Cc3ccccc3C2=O)c1 ?
DT40 TDP1 CPT: -4%; DT40 TDP1 no CPT: inconclusive

How did OCCN1CCN(c2ncnc3c2ncn3[C@H]2CN(Cc3ccc4c(c3)OCO4)C[C@@H](CO)O2)CC1 do in these assays?
IL-1B inflam inh: 25; DT40 TDP1 CPT: -36%; DT40 TDP1 no CPT: inconclusive; HT1080-NT tox: inconclusive; HT1080 IDH1KD tx: 7%

Results for CCn1nc(C(=O)N[C@@H](CCSC)c2nc3ccccc3[nH]2)c2ccccc2c1=O ?
IL-1B inflam inh: -4; DT40 TDP1 CPT: -27%; DT40 TDP1 no CPT: -25%; HT1080-NT tox: -2%; HT1080 IDH1KD tx: 0%

Results for c1cncc(-c2nc3cc4ccccc4cc3[nH]2)c1 ?
IL-1B inflam inh: -84*; DT40 TDP1 CPT: inconclusive; DT40 TDP1 no CPT: inconclusive; HT1080-NT tox: -28%; HT1080 IDH1KD tx: -16%

How did COc1cccc(N2CCN(C(=O)c3ccc(CS(=O)Cc4ccc(C)cc4)o3)CC2)c1 (configuration not stated) do in these assays?
IL-1B inflam inh: -1; DT40 TDP1 CPT: inconclusive; DT40 TDP1 no CPT: inconclusive; HT1080-NT tox: -4%; HT1080 IDH1KD tx: -2%
